Screening data (PubChem BioAssay)
Hits are enriched below; roughly 2.5% of the tested compounds scored in any of these assays.
D2 PAM-1 = potentiates the human D2 dopamine receptor allosterically; potentiation, % (concentration not given with the values); DiscoveRx D2 beta-arrestin cells, luminescence, 90 min; 100% = 57 uM dopamine signal; 0.23% of 360,000 active; AID 624464; in the data active = potentiation above about 50%; inconclusive = mostly about 30% to 49%
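PathHunter beta-arrestin assay in DiscoveRx D2 cells. Compounds were added with an EC20 of dopamine (50 nM final) for 90 min at 37 deg C. Luminescence was read 1 h after detection reagent, with 57 uM dopamine as the EC100 control.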
Anesthetic bind = candidate novel general anesthetic via apoferritin binding; P02791; apoferritin/1-aminoanthracene competitive binding, fluorescence; Potency, µM (series often up to 77.5 µM), for inactives: at the top dose activity change, negative = displacement, hits mostly inhibitors; 0.074% of 350,000 active; AID 485281; also: potency is read from the fitted curve at half-maximal effect; % is scaled to controls: 0 for no effect and ±100 for the full control effect; nearly all actives have a fitted effect of over 20% in size
Target sequence (P02791 2-175 limits assumed): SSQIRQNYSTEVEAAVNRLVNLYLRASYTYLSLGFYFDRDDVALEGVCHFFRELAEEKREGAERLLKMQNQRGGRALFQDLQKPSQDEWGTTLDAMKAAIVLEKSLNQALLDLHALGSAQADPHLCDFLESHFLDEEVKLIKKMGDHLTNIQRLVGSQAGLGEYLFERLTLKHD
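Concentration-response curves derived by four-parameter Hill fitting of normalized fluorescence, where compounds displaced 1-AMA from 10 uM horse apoferritin following a brief 10 min room-temperature incubation; propofol titration acted as positive control.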
D2 PAM-2 = positively modulates the human D2 dopamine receptor allosterically | P14416 | HEK293 T-REx D2, calcium flux, EC20 dopamine potentiation | potentiation, % at 10 µM | 0.34% of 340,000 active;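 active = potentiation over 3 SD above the plate norm, cut at about 30% in these data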; also: 0% is about no effect
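Potentiation of an EC20 dopamine calcium response is measured in a force-coupled, tetracycline-inducible Hek293 Trex D2 line. Compound-only kinetic reads over 180 s flag agonists before dopamine addition.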
D2 antag = antagonists of human D2 dopamine receptor | P14416 | 2% of 340,000 active | HEK293 TREx D2 cells, calcium flux, dopamine EC80 | inhibition, % at 10 µM; in the data active = inhibition above about 30%; inactive = below that, where a call was filed; also: 0% is about no effect
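Overnight-induced (tetracycline, 30 C) HEK293 T-REx cells carrying force-coupled D2 receive a no-wash calcium dye, then compound, then EC80 dopamine at 180 s; signals are read kinetically throughout.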
D2 ag-1 = activates the human D2 dopamine receptor. activation, % (test concentration not listed). AID 624465. P14416. 0.084% of 360,000 active. DiscoveRx PathHunter D2 beta-arrestin, luminescence, 90 min; 100% = 57 uM dopamine signal; in the data active = activation above about 40%; inconclusive = between about 15% and that limit
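Agonist mode: compounds alone added to overnight-plated D2 PathHunter cells for 90 min at 37 C, with 57 uM final dopamine (EC100) defining full response. Beta-arrestin recruitment detected by chemiluminescent reagent, read after 1 h at ambient temperature.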
D2 ag-2 = activates the human D2 dopamine receptor. 0.53% of 340,000 active. activation, % at 2 µM. HEK293 T-REx D2 cells, calcium flux agonist mode;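 active = activation over 3 SD above normal in the single-dose calcium agonist read, cut at about 30% in these data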; also: 0% is about no effect
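Tetracycline-induced HEK293 T-REx cells with force-coupled D2 receptor, plated overnight at 30 C, loaded with no-wash calcium dye. After a 10 s baseline, compound was pin-added and calcium flux read kinetically for 180 s; calcium rises flagged agonists.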
D3 ag = activates human D3 dopamine receptor beta-arrestin recruitment. shares compounds with D2 ag-2. DiscoveRx D3 beta-arrestin cells, luminescence, 90 min. Potency, µM (highest dose often 76.9 µM), for the others: top-dose activation, hits mostly activators. 4% of 2,300 active. AID 720506;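 also: potency is read from the fitted curve at half-maximal effect; 100% = dopamine control response; nearly all actives have a fitted effect of over 70% in size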
Target sequence (P35462 whole entry, looked up): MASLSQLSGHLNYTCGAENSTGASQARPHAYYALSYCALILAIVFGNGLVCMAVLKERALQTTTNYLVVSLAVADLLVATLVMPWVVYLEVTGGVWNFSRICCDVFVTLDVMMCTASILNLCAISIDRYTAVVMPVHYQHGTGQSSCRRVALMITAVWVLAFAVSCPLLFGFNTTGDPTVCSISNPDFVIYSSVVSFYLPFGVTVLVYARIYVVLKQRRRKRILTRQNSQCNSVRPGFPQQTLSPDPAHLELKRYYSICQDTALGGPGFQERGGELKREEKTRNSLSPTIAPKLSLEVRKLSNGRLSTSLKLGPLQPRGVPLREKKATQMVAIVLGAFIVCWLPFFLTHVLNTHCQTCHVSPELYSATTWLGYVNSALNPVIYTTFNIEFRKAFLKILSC
D2 ag-3 = activates human D2 dopamine receptor in D3 counterscreen | Potency, µM (highest dose often 76.9 µM), without a hit: top-dose activation, hits mostly activators | DiscoveRx PathHunter D2 beta-arrestin, luminescence, 90 min; response scale: percent relative to full dopamine signal | 5.9% of 2,300 active | shares compounds with D2 ag-2; also: potency is read from the fitted curve at half-maximal effect; % of control where 0% means no effect; nearly all actives have a fitted effect of over 70% in size
An asterisk follows results filed as active; ? = inconclusive; . = no result given; ! = not active in a repeat; [ ] = remark or other dose. Unless noted, calls follow the shape of the dose curve; as a rule, active = well fitted curve in the direction sought with a large enough effect; inconclusive = small, poorly fitted or top-dose-only effect, or another doubt; inactive = no such curve, though single readings can be large; an effect the other way counts as inactive or inconclusive.

SMILES | D2 PAM-1 | Anesthetic bind | D2 PAM-2 | D2 antag | D2 ag-1 | D2 ag-2 | D3 ag | D2 ag-3
CCOc1ccccc1N1CCN(Cc2ccc(Br)s2)CC1 | -5 | -6% | -25 | . | 2 | . | -6% | 4%
Cc1ccc(-c2c(C(=O)N/N=C/c3cccs3)nnn2-c2nonc2N)cc1 | -2 | -15% | 16 | . | 2 | . | -3% | -2%
Cc1ccc(C(=O)CCC(=O)NNC(=O)c2ccccc2O)cc1 | -1 | . | 10 | 10 | -2 | 0 | -5% | -2%
COc1ccc(N2CCN(CCCNS(=O)(=O)c3ccc4c(c3)oc(=O)n4C)CC2)cc1 | -11 | -4% | -18 | 30 | 2 | 19 | 9% | 14%
O=C(Nc1ccccc1)OCCN1CCN(Cc2ccccc2)CCC1=O | -6 | -2% | -4 | 4 | -6 | -1 | . | .
CCN(C(=O)COC(=O)CCCOc1ccccc1)c1c(N)n(Cc2ccccc2)c(=O)[nH]c1=O | -1 | . | -26 | -28 | 0 | 0 | -3% | -6%
CC(OC(=O)Cn1cnc2ccccc2c1=O)C(=O)NCc1ccccc1 (stereo unspecified) | -3 | . | -20 | 8 | -1 | 49* | -8% | -2%
Cc1cccc(C(=O)NCC(=O)N2CC=C(c3ccccc3)CC2)c1 | 1 | . | -5 | 0 | 1 | 0 | -1% | -1%
CC(CCc1ccc(O)cc1)N1CCC(Oc2ccc(C(=O)N3CCCC3)cc2)CC1 (stereo unspecified) | -12 | -11% | -21 | 39* | 13 | 60* | ? | 18%
CCN(CC)CCNC(=O)c1cc(-c2ccc(Br)s2)nc2ccccc12 | -18 | -6% | -10 | -29 | 1 | 1 | . | .
O=C(NC1CCCCC1)c1ccc(Cn2cc(Br)cn2)o1 | -20 | ? | 5 | 25 | -4 | -2 | . | .
O=C(CCCn1cnc([N+](=O)[O-])n1)Nc1ccc(F)c(Cl)c1 | -7 | -5% | 1 | 2 | -1 | 0 | . | .
Cc1cccc(N2CCN(C(=O)CCNS(=O)(=O)c3ccc4c(c3)oc(=O)n4C)CC2)c1C | 5 | -3% | -17 | -7 | 4 | 45* | 11% | 25%
CCOC(=O)C1CCCN(S(=O)(=O)c2cc3c4c(c2)CCN4C(=O)CC3)C1 (stereo unspecified) | -2 | . | 16 | -6 | ? | 0 | . | .
CCC(=O)N1CCc2cc(S(=O)(=O)N3CCCC3)ccc21 | -3 | 5% | -18 | -23 | -1 | 0 | . | .
Oc1ccc(Cl)cc1CNCc1ccc(F)cc1 | -24 | . | -15 | -2 | -6 | 4 | . | .
OCC[C@H]1C[C@@H](O)[C@H](O)[C@@]2(Cc3ccccc3CO2)O1 | -7 | . | 9 | 0 | -3 | 0 | -5% | -4%
CCOC(=O)N1CCC(NCCNC(=O)c2ccccc2)CC1 | -13 | 5% | -13 | 51* | 7 | 66*! | -2% | 7%
Cc1ccc(NC(=O)OCCN2CCN(Cc3ccccc3)CCC2=O)cc1 | -5 | -7%[110 µM] | -12 | 43* | 0 | 50* | 8% | ?
CSc1nsc(SCC(=O)Nc2ccc(C(C)=O)cc2)n1 | -8 | ? | 7 | -18 | 0 | 0 | . | .
NC(=NC(=O)c1ccc(Cl)cc1)N1N=CCC1c1ccccc1 (stereo unspecified) | 2 | -21% | -6 | 23 | -4 | 50* | -2% | 5%
CCSc1nncn1/N=C/c1ccc(OC)c(OC)c1 | -1 | -4% | 16 | -4 | 1 | 0 | . | .
COc1ccc2c(c1)c1nc3ccccc3nc1n2CCCN1C(=O)c2ccccc2C1=O | -7 | -1% | 13 | 0 | 0 | 1 | . | .
COc1ccccc1NC(=O)NCCCN1CCN(c2cccc(Cl)c2)CC1 | -15 | -5% | -24 | 63* | -4 | 49* | 3% | 10%
CC(=O)NCCC(=O)Nc1cc(S(=O)(=O)N2CCCCC2)ccc1N1CCCCC1 | -5 | . | -1 | 15 | 0 | 1 | 8% | 1%
SMILES | D2 PAM-1 | Anesthetic bind | D2 PAM-2 | D2 antag | D2 ag-1 | D2 ag-2 | D3 ag | D2 ag-3
NCCOc1ccccc1-c1ccccc1 | -44 | -11% | -21 | 14 | -5 | 1 | . | .
CC1CN(C(=O)c2ccccc2OCc2ccc(Cl)cc2Cl)CC(C)O1 (stereo unspecified) | -2 | . | -6 | -15 | -3 | 0 | -7% | -2%
COc1ccccc1N1CCN(CC(C)N(C(=O)C2CCCCC2)c2ccccn2)CC1 (stereo unspecified) | -13 | -5% | -23 | 82* | -1 | 40* | -21% | -2%
COc1ccc(NS(=O)(=O)c2cccc(C(=O)N3CCC3)c2)cc1 | -7 | . | -5 | -33 | -4 | 16 | 4% | -5%
O=c1[nH]c(CN(CCc2ccccc2)S(=O)(=O)c2ccc(Cl)cc2)nc2ccccc12 | -12 | 2% | -9 | -2 | -1 | 25 | -10% | 7%
COc1ccccc1NS(=O)(=O)c1ccc(C(=O)N2CCCC(C(F)(F)F)C2)cc1 (stereo unspecified) | -5 | . | -15 | 13 | 0 | -1 | 2% | -2%
O=C(CN1CCc2ccccc2C1)Nc1cccc(S(=O)(=O)N2CCCC2)c1 | -9 | -9% | -24 | 49* | 0 | 53* | ? | ?
CCCN(CCC)CCNC(=O)c1cc2c(-c3ccc(Cl)cc3)nn(C)c2s1 | -3 | 6% | -16 | 37* | ? | 45* | 12% | ?
COC(=O)c1[nH]c2cc(OC)ccc2c1NC(=O)CCN1CCN(c2cccc(C)c2C)CC1 | -11 | -10% | -8 | 57* | -1 | 1 | 8% | -1%
CCC1CCc2c(sc(NC(=O)C3CC=CCC3C(=O)O)c2C#N)C1 (stereo unspecified) | 8 | -6% | -19 | 29 | ? | 62* | 16µM* | ?
ClCc1csc(-c2ccc(Cl)cc2)n1 | -10 | -7% | -12 | 29 | -7 | 0 | . | .
Cn1c(CCN2CCN(c3ccccn3)CC2)nc2cc(NS(=O)(=O)c3ccccc3)ccc21 | -25 | -12% | . | . | 13 | . | ? | ?
COc1ccc(CN2CCN(C(=O)c3ccco3)CC2)cc1OCc1ccccc1 | 0 | -13% | -16 | 71* | ? | 83* | ? | 18µM*
